The list is not random: actives were taken first. Their share in the collection is about 3.5%.
mHTT CaM bind: mutant huntingtin-calmodulin interaction inhibitors – biochemical, AlphaScreen, primary screen; inhibition, % at 15 µM; 190,000 tested, 3.6% active; P42858; AlphaScreen His-mHTT/GST-CaM binding, luminescence; AID 1671202, 2021;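 further: 0% = both proteins with DMSO and 100% = one protein alone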
Pf apPOL block: Pf-apPOL inhibitors, biochemical, fluorescence; Recombinant Pf-apPOL, molecular beacon fluorescence, 1.5 h; Plasmodium falciparum apicoplast DNA polymerase (apPOL); inhibition, % at 10 µM; 210,000 tested, 0.25% active
An asterisk follows results filed as active. No stated cut-off is given here; in the data, active means inhibition above about 50%; inactive means the rest.

How did Cc1noc(C2CN(C(=O)c3ccccc3)CC23CCN(C)CC3)n1 (configuration not stated) do in these assays?
mHTT CaM bind: -1; Pf apPOL block: -10

How did N/C(=C\C(=O)c1cccs1)C(F)(F)C(F)F do in these assays?
mHTT CaM bind: -6; Pf apPOL block: 3

Results for Cc1ccc(C)c(S(=O)(=O)NCCC2CCN(C(=O)c3ccccc3)CC2)c1 ?
mHTT CaM bind: 47; Pf apPOL block: 10

What do the screens show for `c1ccc(C2=NN3C(C2)c2ccccc2OC32CCCCC2)cc1` (configuration not stated)?
mHTT CaM bind: 44; Pf apPOL block: -1

What do the screens show for `Cc1ccc(C)c(N2CCN(C(=O)C3CCCN(c4cnn(C)c(=O)c4)C3)CC2)c1` (configuration not stated)?
mHTT CaM bind: 19; Pf apPOL block: -4

Results for COc1ccccc1C1CC(c2c(-c3ccccc3)c3cc(Br)ccc3[nH]c2=O)=NO1 (configuration not stated) ?
mHTT CaM bind: 15; Pf apPOL block: 4

How did Cc1ccc(N2C(=O)CSC2c2cccc([N+](=O)[O-])c2)cc1 (configuration not stated) do in these assays?
mHTT CaM bind: 2; Pf apPOL block: 0

How did Cc1noc(-c2nn(C)c3c2CN(C(=O)COc2ccccc2)CC3)n1 do in these assays?
mHTT CaM bind: 3; Pf apPOL block: 2

Results for O=C(O)c1cc([N+](=O)[O-])c(N2CCN(c3cccc(C(F)(F)F)c3)CC2)c([N+](=O)[O-])c1 ?
mHTT CaM bind: 47; Pf apPOL block: 84*

How did O=C(Cc1c[nH]c2ncccc12)NCc1ccc(C(F)(F)F)cc1 do in these assays?
mHTT CaM bind: -10; Pf apPOL block: 86*

What do the screens show for `COc1ccccc1Cc1noc(C2CN(C(=O)C(C)(C)Oc3ccc(Cl)cc3)C2)n1`?
mHTT CaM bind: 70*; Pf apPOL block: -4

What do the screens show for `Cc1ccc(C2=NC3(CCN(Cc4ccc(F)cc4)CC3)NC2=O)cc1`?
mHTT CaM bind: 1; Pf apPOL block: 3

How did Cc1ccc(CNC(=O)C2(C)CCCN(C(=O)Nc3ccccc3Br)C2)cc1 (configuration not stated) do in these assays?
mHTT CaM bind: -5; Pf apPOL block: -2

Results for CCOc1cc(C(=O)NCCSc2c(C)[nH]c3ccccc23)cc(OCC)c1OCC ?
mHTT CaM bind: 19; Pf apPOL block: -6

What do the screens show for `COC(=O)c1ccc2c(=O)n(-c3ccc(Cl)cc3)c(N3CCCC3)nc2c1`?
mHTT CaM bind: -9; Pf apPOL block: -2

Results for Cc1ccc(F)cc1NC(=O)C1CCN(c2cc(N3CCSCC3)ncn2)CC1 ?
mHTT CaM bind: -7; Pf apPOL block: 1

Results for Cc1cccc(NC(=O)CCC2CCCN(c3cc(NC4CC4)ncn3)C2)c1 (configuration not stated) ?
mHTT CaM bind: 8; Pf apPOL block: -5

How did Cc1cccc(Nc2ccc(NCCNC(=O)c3ccccc3C(F)(F)F)nn2)n1 do in these assays?
mHTT CaM bind: 1; Pf apPOL block: -8

How did O=C(Nc1ccc2c(c1)OCO2)C1CN(S(=O)(=O)C2CC2)CC12CCCCC2 (configuration not stated) do in these assays?
mHTT CaM bind: 73*; Pf apPOL block: 1

What do the screens show for `O=C(Nc1ccc(-c2nc3ccccc3s2)cc1)c1ncn[nH]1`?
mHTT CaM bind: 54*; Pf apPOL block: -6

What do the screens show for `Cn1ncc(N2CCCC(C(=O)NCc3cccc(C(F)(F)F)c3)C2)cc1=O` (configuration not stated)?
mHTT CaM bind: 1; Pf apPOL block: 0

Results for CCCCC(=O)NC(c1cccc([N+](=O)[O-])c1)c1ccc2cccnc2c1O (configuration not stated) ?
mHTT CaM bind: 100*; Pf apPOL block: -7

Results for O=[N+]([O-])c1ccc(S(=O)(=O)/C=C/C=C/N2CCCCC2)cc1 ?
mHTT CaM bind: 93*; Pf apPOL block: 7

How did CC(C)n1nccc1-c1nnc(NC(=O)C(C)(C)Oc2ccc(Cl)cc2)o1 do in these assays?
mHTT CaM bind: 66*; Pf apPOL block: -227

Results for COc1ccccc1N1CCN(C(=O)c2nn(-c3ccc(F)cc3)cc2OC)CC1 ?
mHTT CaM bind: 68*; Pf apPOL block: -9

How did COc1ccccc1NCc1ccc([N+](=O)[O-])s1 do in these assays?
mHTT CaM bind: 31; Pf apPOL block: 11

Results for Cc1noc(C2CCCCN2CC(=O)Nc2nccs2)n1 (configuration not stated) ?
mHTT CaM bind: -3; Pf apPOL block: -7

What do the screens show for `O=C(C1CCN(c2ccc(Br)cc2)C1=O)N1CCOCC1` (configuration not stated)?
mHTT CaM bind: -7; Pf apPOL block: -2

Results for Cc1ccc2c(C(=O)N3CCCCC3)cc(NC(=O)C(C)C)cc2n1 ?
mHTT CaM bind: -9; Pf apPOL block: 2

Results for COc1ccc(-c2cc(-c3ccccc3)nc(NN)n2)cc1OC ?
mHTT CaM bind: 63*; Pf apPOL block: 0

How did COc1ccc(C2C(=O)N(C3CCC(C)CC3)CC(=O)N2Cc2ccccc2Cl)cc1OC (configuration not stated) do in these assays?
mHTT CaM bind: 15; Pf apPOL block: -8

What do the screens show for `CC(=O)N1N=C(c2ccc(Br)cc2)CC1c1ccc(N(C)C)cc1` (configuration not stated)?
mHTT CaM bind: 74*; Pf apPOL block: -10

What do the screens show for `Cc1cccc(CNC(=O)c2nn(C)c3c2CN(C(=O)c2cccs2)CC3)c1`?
mHTT CaM bind: 30; Pf apPOL block: -12

How did Cc1nnc2c(NC(=O)c3ccccn3)cccn12 do in these assays?
mHTT CaM bind: 31; Pf apPOL block: -16

Results for CSc1ncnc2ncn(CC(=O)Nc3ccc(C)c(C)c3)c12 ?
mHTT CaM bind: 2; Pf apPOL block: -6

How did O=C1CC(C(=O)N2CCc3ccccc3C2)CN1CCc1c[nH]c2ccc(F)cc12 (configuration not stated) do in these assays?
mHTT CaM bind: 46; Pf apPOL block: 2

How did Cc1sc(NC(=O)c2ccccc2)c(C(Nc2ccccn2)c2cccs2)c1C (configuration not stated) do in these assays?
mHTT CaM bind: -9; Pf apPOL block: 0

Results for COc1ccccc1NC(=O)CN(c1ccc(C)cc1C)S(C)(=O)=O ?
mHTT CaM bind: 0; Pf apPOL block: -3

Results for O=C(Cc1ccccc1)Nc1cccc(NC(=O)Cc2ccccc2)n1 ?
mHTT CaM bind: -4; Pf apPOL block: 65*

What do the screens show for `Cc1c2cc(O)c(=O)cc-2oc2cc(O)c(O)cc12`?
mHTT CaM bind: 100*

How did CC1=C(C(=O)Nc2ccccn2)C(c2ccc(F)cc2)C2=C(CCCC2=O)N1 (configuration not stated) do in these assays?
mHTT CaM bind: 0; Pf apPOL block: 2

How did O=C(Nc1ccc([N+](=O)[O-])cc1)/C(=C/c1ccc(Br)cc1)NC(=O)c1ccco1 do in these assays?
mHTT CaM bind: 22; Pf apPOL block: -3

How did Cc1n[nH]c(C)c1Sc1ccccc1N=Cc1cc(Br)ccc1O do in these assays?
mHTT CaM bind: 58*; Pf apPOL block: -2

What do the screens show for `CC(O)Cn1c2ccccc2c2cc(Cl)ccc21` (configuration not stated)?
mHTT CaM bind: 19; Pf apPOL block: 9

Screening results from PubChem BioAssay.
